High-throughput results deposited in PubChem by National Center for Advancing Translational Sciences (NCATS).
ELG1 genotox = genotoxicity induction in ELG1-luciferase HEK293T cells; HEK293T ELG1-luciferase reporter, luminescence, 16 h; Potency, µM (highest dose often 46 µM), for the others: top-dose activity change, positive = activation, usual class: activators; actives 1.3% (n = 330,000); AID 504466; note: % of control where 0% means no effect; nearly all actives have a fitted effect of over 60% in size
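Genotoxicity was scored as increased ELG1-luciferase reporter signal, measured by ONE-Glo luminescence (30 min, room temperature). Compound or vehicle exposure of the HEK293T reporter cells lasted 16 hr at 37°C.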
Rab9 prom act = activates the Rab9 promoter; Huh7 Rab9 promoter-luciferase reporter, luminescence, 24 h; actives 2.8% (n = 320,000); Potency, µM (highest dose often 9.22 µM), without a hit: at the highest dose activation, negative = inhibition, hits mostly activators; note: % of control where 0% means no effect; nearly all actives have a fitted effect of over 60% in size
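Cell-based reporter: Huh7 stable for Rab9 promoter-driven luciferase, plated in reduced-serum medium with 10% FBS at 1500 cells/well, compound-treated 24 h at 37 °C, luminescence read after 10 min reagent.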
KinaseGlo FLuc = Kinase-Glo luciferase inhibition (counter-screen) | Potency, µM (titrated, usually from 38.3 µM), without a hit: top-dose activity change, negative = inhibition, hits mostly inhibitors | actives 0.28% (n = 200,000) | Kinase-Glo luciferase, ATP luminescence, 8 min | Q27757; note: % is set by controls: 0 for no effect and ±100 for the full control effect; nearly all actives have a fitted effect of over 60% in size
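Light output from Kinase-Glo luciferase with luciferin and 10 uM ATP in 50 mM imidazole pH 7.2, KCl, MgCl2, Tween 20, BSA; compound pin-delivered, 8-min ambient incubation, then luminescence read.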
NPC1 prom act = activators of NPC1 promoter | Huh7 NPC1 promoter luciferase reporter, 24 h | Potency, µM (highest dose often 9.22 µM), without a hit: at the top dose activation, actives largely listed as activators | actives 2.4% (n = 320,000); note: % of control where 0% means no effect; nearly all actives have a fitted effect of over 60% in size
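Huh7 cells stably carrying NPC1 promoter–luciferase, plated in Opti-MEM with 10% FBS for 2 h, were exposed to compound in DMSO for 24 h at 37 °C; luciferase reagent was added for 10 min and luminescence read.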
SMN2 splice up = enhancers of SMN2 splice variant expression; HEK293 SMN2-luciferase splicing reporter, luminescence, 30-36 h; actives 2.8% (n = 210,000); Potency, µM (top dose mostly 46.1 µM), inactives show top-dose activity change, positive = activation, actives largely listed as activators; note: % of control where 0% means no effect; nearly all actives have a fitted effect of over 55% in size
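qHTS luciferase splicing reporter: luminescence rises when SMN2 exon 7 is included in transfected HEK293 cells. Compound exposure lasted 30-36 h at 37C, with 4.5 mM final sodium butyrate as control, followed by a ONE-Glo read.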
FLuc modulator = firefly luciferase modulation, counter-screen for miR-21 project; Potency, µM (series often up to 57.5 µM), without a hit: top-dose activity change, negative = inhibition, most hits filed as inhibitors; purified FLuc, Km substrates, luminescence inhibition; actives 6.9% (n = 360,000);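 note: plate controls were vehicle for no effect and reference inhibitor for full effect; nearly all actives have a fitted effect of over 55% in size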
Target sequence (P08659 whole entry, looked up): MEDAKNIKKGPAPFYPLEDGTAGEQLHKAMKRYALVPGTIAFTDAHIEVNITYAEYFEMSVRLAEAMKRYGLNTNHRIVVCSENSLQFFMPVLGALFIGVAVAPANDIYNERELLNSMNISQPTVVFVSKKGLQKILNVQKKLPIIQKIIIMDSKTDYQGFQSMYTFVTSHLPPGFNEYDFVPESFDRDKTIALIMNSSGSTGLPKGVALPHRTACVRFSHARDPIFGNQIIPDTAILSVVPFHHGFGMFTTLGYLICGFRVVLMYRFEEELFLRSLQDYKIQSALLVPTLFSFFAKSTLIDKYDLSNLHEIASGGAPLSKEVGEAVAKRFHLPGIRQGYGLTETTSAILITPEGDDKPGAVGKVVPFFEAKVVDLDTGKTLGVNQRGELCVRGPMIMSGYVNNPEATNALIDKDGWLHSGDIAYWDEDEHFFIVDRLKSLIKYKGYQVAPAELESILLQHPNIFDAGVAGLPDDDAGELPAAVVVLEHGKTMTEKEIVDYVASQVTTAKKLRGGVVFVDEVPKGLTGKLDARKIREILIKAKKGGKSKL
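Purified P. pyralis luciferase (10nM final) with 10uM D-luciferin and 10uM ATP (Km levels) in 50mM Tris acetate pH 7.5, 10mM Mg acetate, 0.01% Tween-20, 0.05% BSA; qHTS 6-point titration, ~60 µM downward; luminescence read.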
Numbers without * were called inactive; ? = inconclusive; / = no result shown; [ ] = another dose, or the depositor's remark. A selection: hits, their analogues and other compounds. The true share with any hit is near 7.5%. Calls come from the whole dose curve; as a rule, active = well fitted curve in the direction sought with a large enough effect; inconclusive = small, poorly fitted or top-dose-only effect, or another doubt; inactive = no such curve, though single readings can be large; an effect the other way counts as inactive or inconclusive. Potency is the fitted concentration of half-maximal effect.

SMILES	ELG1 genotox	Rab9 prom act	KinaseGlo FLuc	NPC1 prom act	SMN2 splice up	FLuc modulator
COC(=O)c1oc2nc(C)cc(C)c2c1N	4%	-2%	3%	1%	18%	1%[2.3 µM]
O=C(CSc1nnc(COc2ccc(Cl)cc2)o1)Nc1ccccc1	/	/	/	/	/	-11%
CCOC(=O)c1cnc(-n2nc(C)cc2C)nc1N(C)C	?	4.5µM*	?	?	?	5.4µM*
Cc1ccc(S(=O)(=O)N2CCCCC2)cc1	-3%	1%	/	-3%	/	-2%
CC(CCc1ccccc1)NC(=O)Cn1c(=O)nc(-c2ccccc2F)c2cc(Cl)ccc21 (stereo not drawn)	/	/	/	/	/	-6%
c1ccc(SCc2cc(-c3ccccc3)no2)cc1	?	2.5µM*	0%	3.5µM*	247%	8.5µM*
Nc1cc(S(=O)(=O)N2CCOCC2)ccc1N1CCCCC1	1%	/	/	/	/	/
CC(/C=N/NC(=O)CSc1nc2ccccc2n1C)=C\c1ccco1	-2%	-5%	-6%	0%	10%	-16%
CCN(C[C@H]1N[C@@](Cc2ccccc2)(C(=O)OC)[C@H]2C(=O)N(Cc3ccccc3)C(=O)[C@@H]12)C(=O)Nc1ccc(C(F)(F)F)cc1	-10%	/	/	/	/	/
CCN1CCN(C(=O)CN2C(=O)c3ccccc3S2(=O)=O)CC1	?	2.5µM*	/	?	/	?
CCOc1cc(-c2cc(-c3ccc(N)cc3)nc(N)c2C#N)ccc1O	-1%	9%	-4%	1%	13µM*	-13%
CCOc1ccc(NC(C)C(=O)N/N=C/c2cccs2)cc1 (stereo not drawn)	2%	-2%	-2%	-4%	16%	-9%
COC(=O)c1sc(N2C(=O)C(O)=C(C(=O)c3ccc(C)o3)C2c2ccc([N+](=O)[O-])cc2)nc1C (stereo not drawn)	?	1.8µM*	/	3.5µM*	/	19µM*
Cc1ccc(O)c(NC(=S)NC(=O)c2ccccc2Cl)c1	9%	4%	1%	13%	?	17µM*
O=C(CCOc1ccccc1)Nc1ccccc1[N+](=O)[O-]	13%	15%	1%	12%	19%	-11%
Cc1cc(C(=O)O)ccc1NCc1ccncc1	1%	2%	/	-4%	/	1%
Cc1nc(S/C(=C/c2ccc(OCc3ccc(C(=O)O)cc3)cc2)C(=O)O)n[nH]1	0%	-4%	1%	6%	-31%	27µM*
CCN1CCC(N(Cc2cccc(OC)c2)C(=O)Nc2ccc(C)cc2Cl)CC1	/	/	/	/	/	2%
O=C(CSc1ncn[nH]1)N1CCCCC1	0%	-4%	/	-2%	/	-2%
Cc1ccc(Cn2c(SCC(=O)C(C)(C)C)nc3ccsc3c2=O)cc1	/	/	/	/	/	1%
Cc1cccc(C(=O)n2nc(-c3ccco3)nc2NCc2ccccc2)c1	/	/	/	/	8%	-6%
CCc1cccc(NC(=O)Cn2c(=O)n(Cc3ccccc3)c(=O)c3c(C)c(C(=O)N(C)C)sc32)c1	/	/	/	/	/	-7%
CC1C(O)=C(c2nc3ccccc3[nH]2)C(=N)N1c1ccccc1 (stereo not drawn)	?	21%	0%	26%	26%	17µM*
Cc1ccccc1NS(=O)(=O)c1ccc2[nH]cc(C(=O)N3CCCC3)c(=O)c2c1	/	/	/	/	/	3%
O=C(O)c1ccccc1-c1nc2ccccc2[nH]1	8%	?	-19%	18%	13%	13µM*
SMILES	ELG1 genotox	Rab9 prom act	KinaseGlo FLuc	NPC1 prom act	SMN2 splice up	FLuc modulator
O=C(Nc1nnc(-c2ccco2)s1)c1ccccc1	1.2µM*	0.4µM*	-7%	0.79µM*	2µM*	3µM*
CCOC(=O)CN1C(=O)S/C(=C/c2ccc3c(c2)n(C)c(=O)n3C)C1=O	21µM*	-5%	1%	0%	16µM*	?
CCCCOC(=O)c1ccc(-n2nnc3c(sc4nc(C)cc(C)c43)c2=O)cc1	/	/	/	/	18%	-1%
O=C(Nn1cnnc1)c1ccncc1	-1%	-1%	/	0%	/	-1%
NNC(=O)c1cc(-c2ccc(O)cc2)nc2ccc(Br)cc12	7%	-3%	/	2%	/	?
O=C(NNC(=O)c1ccccc1OCc1ccccc1)c1ccccc1F	23%	29%	/	?	/	21µM*
CCCCNC(=O)c1cnc2c(-c3ccc(OCC)c(OCC)c3)c(C)nn2c1-c1ccccc1	/	/	/	/	/	0%
CCOC(=O)COc1ncn(-c2ccccc2)n1	-1%	1%	-2%	0%	-9%	-15%
Cc1ccccc1NC(=S)N/N=C/c1ccc(O)cc1O	?	26%	/	?	/	2.4µM*
O=C(O)c1cccc(NC(=O)c2ccc(Cl)c(S(=O)(=O)N3CCCCCC3)c2)c1	2.3µM*	0.35µM*	0%	0.32µM*	8.9µM*	0.11µM*
Nc1ncnc2c1ncn2Cc1ccccc1	8%	-2%	0%	-2%	-5%	4%
CCc1cccc(NC(=O)CN(C)S(=O)(=O)c2ccc3c(c2)CCCN3C(C)=O)c1	/	/	/	/	/	2%
Cc1ccc(-c2cc(C(=O)NCc3ccccn3)c3ccccc3n2)cc1C	-4%	23%	-13%	19%	13µM*	1.5µM*
CCc1ccc(CN2CCc3nc(Nc4ccc5c(c4)OCCO5)ncc3C2)cc1	/	/	/	/	/	-18%
CCCCOc1ccc(N=Cc2cccs2)cc1	3%	1%	-3%	1%	-4%	5.4µM*
COc1ccc2nc(/N=C/c3cccc(OC)c3O)sc2c1	?	?	/	26%	/	0.95µM*
O=C(O)c1ccccc1CSc1nnc2c(n1)[nH]c1ccccc12	0%	-4%	/	15%	/	21µM*
O=C(Oc1ccc(Oc2ccccc2)cc1)N1CCC(O)CC1	?	?	/	?	/	17µM*
CCOC(=O)C1CCN(c2ncnc3c2oc2ccccc23)CC1	-3%	7%	-2%	-2%	-34%	-14%
COCCNC(=O)C(c1ccncc1)N(Cc1ccccc1)C(=O)Cn1nnc2ccccc21 (stereo not drawn)	0%	?	-3%	?	13µM*	?
CCCCS(=O)CC(O)CSc1nc(-c2ccc(OC)cc2)cc(-c2ccccc2)c1C#N (stereo not drawn)	/	/	/	/	0%	-2%
Cc1ccc2nc(-c3ccncc3)c(Nc3ccccc3C)n2c1	/	/	/	/	11µM*	-2%
COc1ccccc1NC(=O)Nc1nnc(-c2ccco2)s1	4%	3%	-3%	-3%	1%	-1%
Cn1cc(/C=N\NC(=O)c2cccs2)c2ccccc21	11µM*	2.2µM*	-3%	?	14µM*	?
